Test results as given in PubChem BioAssay AID588726 (The Scripps Research Institute Molecular Screening Center, 2011).
Hit rate of the full screen: of about 360,000 compounds, about 8,200 (2.3%) were called active. Rule as the data show it: active = inhibition above about 27%; inactive = the rest. The entries come from a sample that favours actives as a whole.

Each compound was assayed against Fructose-bisphosphate aldolase (Mycobacterium tuberculosis (strain ATCC 25618 / H37Rv)) (UniProt P9WQA3) (assay: Mtb FBA enzyme inhibitors, primary screen, biochemical, fluorescence, strain H37Rv (AID 588726;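 also: 0% = vehicle and 100% = reference inhibitor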)). Conditions: purified M. tuberculosis FBA, fluorescence read-out, at 1 µM, active compounds read high.
Sequence of Fructose-bisphosphate aldolase (Mycobacterium tuberculosis (strain ATCC 25618 / H37Rv)) (P9WQA3 whole entry, looked up): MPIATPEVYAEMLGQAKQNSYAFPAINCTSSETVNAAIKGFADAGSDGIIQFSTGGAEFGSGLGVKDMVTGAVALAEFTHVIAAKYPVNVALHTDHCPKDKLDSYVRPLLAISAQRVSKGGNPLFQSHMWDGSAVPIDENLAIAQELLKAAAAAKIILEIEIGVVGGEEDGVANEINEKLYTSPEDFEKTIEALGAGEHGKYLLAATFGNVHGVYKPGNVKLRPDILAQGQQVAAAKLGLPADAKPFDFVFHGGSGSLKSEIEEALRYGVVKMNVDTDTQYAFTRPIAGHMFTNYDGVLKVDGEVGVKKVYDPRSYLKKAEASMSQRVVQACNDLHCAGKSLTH

SMILES | inhibition
O=C(COc1ccc(Cl)cc1Cl)NCCCNC(=O)c1cnccn1 | 4.96% (inactive)
Cc1noc(C)c1COC(=O)COc1ccc(-c2ccccc2)cc1 | -1.21% (inactive)
Nc1cccc(-c2cc(-c3ccccc3)nc(-c3cccc(N)c3)n2)c1 | 16.1% (inactive)
COC(=O)c1ccc(CN2CCC(CO)(Cc3ccc(OC)cc3)CC2)cc1 | 8.41% (inactive)
CCOCCCNC(=O)C(NC(=O)c1ccccc1O)c1ccccc1 (stereo not given) | 43.8% (active)
Cc1nc2ccc(NC(=O)N3CCC(c4ccccc4)C3)cc2nc1C (stereo not given) | 72.4% (active)
Cc1ccc2nc(NCCCNC(=O)c3cnccn3)c(C#N)cc2c1 | 22.9% (inactive)
COc1ccc(CNC(=O)c2cc(C(=O)C3CC3)c[nH]2)cc1 | 5.17% (inactive)
COc1ccc2cc(C(=O)C3CCCN(C(=O)c4sc(C)nc4C)C3)ccc2c1 (stereo not given) | 162% (active)
CCOC(=O)CN(C(=O)COc1nc(C)cc(C)c1C#N)c1ccc(Cl)cc1 | 0.17% (inactive)
COc1ccc(-c2nc3cnccn3c2NC2CCCCC2)cc1-c1cccc(Cl)c1 | 24.3% (inactive)
COc1ccc2c(c1)OC(O)(C(F)(F)C(F)F)CC2=O (stereo not given) | -0.78% (inactive)
COc1ccc(C(=O)/C=C/Nc2ccccn2)cc1 | 4.41% (inactive)
C/C(=N/OC(=O)c1ccc(Br)cc1)c1ccc(C)cc1 | 1.15% (inactive)
CCOC(=O)CSc1nnc(NC(=O)C2CC(=O)N(c3ccc(F)cc3)C2)s1 (stereo not given) | -1.95% (inactive)
CC(=O)C1=C(C)NC(C)=C(C(C)=O)C1c1cn(-c2ccccc2)nc1-c1cccs1 | 0.45% (inactive)
COc1cc(OC)c(S(=O)(=O)Nc2ccccc2C(=O)O)cc1S(=O)(=O)Nc1ccccc1C(=O)O | 30.9% (active)
CSCC[C@H](NC(=O)NC1CCCC1)C(=O)O | -1.95% (inactive)
CCc1nnc(NC(=O)CSc2nc3ccccc3c(=O)n2CCCOC)s1 | -4.95% (inactive)
CCCCCCCCCCCCN1[C@@H](CC(C)=O)c2cc(F)cc(F)c2S1(=O)=O | -2.16% (inactive)
COC(=O)COc1ccc2c(=O)c(Oc3ccccc3Br)coc2c1 | -0.49% (inactive)
Cc1ccc(S(=O)(=O)N2CCN(C(=O)c3ccccc3-c3nc4ccccc4s3)CC2)c(C)c1 | 1.65% (inactive)
CCCCOC(=O)Nc1sc2nc(C)cc(C)c2c1-n1cccc1 | 5.62% (inactive)
COc1ccc(C(C(=O)NC2CCCC2)N(CCCO)C(=O)Cn2nnc(-c3ccc(C)o3)n2)cc1 (stereo not given) | 0.22% (inactive)

SMILES | inhibition
CC(=O)Nc1ccc(Sc2ccccc2C(=O)N2CCCC2)cn1 | 1.32% (inactive)
COc1ccc(S(=O)(=O)Nc2cccc3c2O[C@H](CN(C)S(=O)(=O)c2ccc(OC)cc2)[C@@H](C)CN([C@H](C)CO)C3=O)cc1 | 0.3% (inactive)
CC(=O)NC12CC3CC(C1)CC(C(=O)N1CCN(S(=O)(=O)c4cccs4)CC1)(C3)C2 | -0.81% (inactive)
Cc1cccc(N2CC(C(=O)Nc3ccccc3N3CCCC3)CC2=O)c1C (stereo not given) | 3.07% (inactive)
CC(=O)Oc1ccc(C(C)=O)c2c1OCCO2 | 5.05% (inactive)
COc1ccc2c(CC(=O)OCC(=O)NC(N)=O)coc2c1 | 2.04% (inactive)
CC[C@@H]1Cc2cc(O)ccc2C2=C1c1ccc(O)cc1C[C@H]2CC | 89.3% (active)
CN1CCN(CCCNC(=O)c2ccc(/C=C3\Oc4ccccc4N(Cc4ccc(Cl)cc4)C3=O)cc2)CC1 | 80.8% (active)
COc1ccc2c(c1)C(=C(C#N)C#N)C(=O)N2CCc1ccccc1 | 0.52% (inactive)
Nc1ccccc1-c1nc2ccncc2[nH]1 | 83.7% (active)
O=c1c2[nH]c3ccc(Cl)cc3c2ncn1Cc1ccccn1 | -2.42% (inactive)
CC(=O)N1C(=O)C2(Nc3ccccc3N2)c2ccccc21 | 6.98% (inactive)
Cn1cc(-c2ccccc2)cc(C#N)c1=O | 50.3% (active)
O=[N+]([O-])c1ccc2c(c1)C(N1CCOCC1)/C(=C/C1(O)CCCCC1)O2 (stereo not given) | -4.67% (inactive)
Cc1ccc(NC(=O)CSc2nnc(CNC(=O)c3ccccc3F)o2)cc1 | 0.75% (inactive)
Cc1cc(C)cc(NC(=O)CCN2C(=O)c3ccccc3C2=O)c1 | 0.74% (inactive)
CCN(CCn1cccn1)Cc1nc(-c2ccc(C(=O)OC)cc2)no1 | 0.65% (inactive)
C[C@@H]1CN([C@@H](C)CO)C(=O)c2c(c3ccccc3n2C)-c2ccccc2CO[C@H]1CN(C)C(=O)C1CC1 | 2.36% (inactive)
CCOc1ccccc1C1CC(c2ccccc2)Nc2nc(N)nn21 (stereo not given) | 35.6% (active)
O=C(Nc1ccccc1C(=O)O)c1ccc(N2C(=O)C3CC=CCC3C2=O)cc1 (stereo not given) | -1.48% (inactive)
Cc1ccccc1C(=O)NCCN=C1NS(=O)(=O)c2ccccc21 | 0.52% (inactive)
CCc1cccc2c(C=C(C#N)C#N)cn(CC(=O)N3CCCCC3)c12 | -1.66% (inactive)
Cc1c(C)c2ccc(OCC(=O)N3CCN(c4cccc(Cl)c4)CC3)cc2oc1=O | 6.95% (inactive)
Cc1noc(C)c1-c1ccc2ncnc(NC(C)c3ccco3)c2c1 (stereo not given) | 8.84% (inactive)

SMILES | inhibition
COC(=O)[C@]1(Cc2ccccc2)N[C@H](CN(C)S(=O)(=O)c2ccc(OC(F)(F)F)cc2)[C@@H]2C(=O)N(C)C(=O)[C@@H]21 | 0.06% (inactive)
Cc1nc2nc(COc3ccccc3)[nH]n2c(=O)c1C | 0.07% (inactive)
COc1ccc2nc(-c3ccccn3)ccc2c1 | 77.3% (active)
COCCNS(=O)(=O)c1cc(Br)ccc1OC | 0.54% (inactive)
COc1ccc2c(c1)c(=Cc1ccc(N(C)C)cc1)c1cc(-c3ccccc3)[n+](C)n12 | -16.1% (inactive)
O=C(OCC(=O)N1CCCC1=O)c1cc(S(=O)(=O)N2CCOCC2)ccc1Cl | -0.38% (inactive)
O=C(CCc1ccccc1)Nc1nn[nH]n1 | 2.03% (inactive)
COc1ccc(CNC(=O)c2ccc(NS(=O)(=O)c3ccc4[nH]c(=O)[nH]c4c3)cc2)cc1OC | -1.09% (inactive)
COC(=O)C1=NNC2(c3ccc(C)cc3)C(=O)N(c3cccc(C)c3C)C(=O)C12 (stereo not given) | -2.73% (inactive)
O=C(CN1C(=O)c2cccc3cccc1c23)Nc1ccccc1 | 1.33% (inactive)
CCN(C(=O)Nc1cccc2ccccc12)c1ccccc1 | 75.4% (active)
Nc1ccc2nn(-c3ccc(Cl)cc3)nc2c1 | 52.9% (active)
Cc1noc(C)c1C(=O)NCCc1ccc(S(N)(=O)=O)cc1 | 0.56% (inactive)
C=CCc1c(C)nc2cc(-c3ccccc3)[nH]n2c1=O | 33.2% (active)
COc1cc(OC)c(C(=O)OC(C)C(=O)Nc2cc(C(F)(F)F)ccc2Cl)cc1OC (stereo not given) | -1.34% (inactive)
COc1ccc(C(C)=O)cc1CSc1nc2nc(C)cc(C)n2n1 | -0.02% (inactive)
Cc1cccc(C(=O)N2CCC(c3nc4ccccc4s3)CC2)c1 | -2.02% (inactive)
O=C1COc2ccc(NC(=O)N3CCN(c4ccc(F)cc4)CC3)cc2N1 | 1.24% (inactive)
COC(=O)c1ccccc1NC(=O)C1CC(=O)N(c2ccc(OC)cc2)C1 (stereo not given) | 2.12% (inactive)
COC(=O)C1=C(C)N(Cc2ccccc2)C(=NCCCOC(C)C)N[C@H]1c1ccccc1 | -0.81% (inactive)
CC(C)Cn1cc(-c2cncc3nccn23)cn1 | 142% (active)
CC(OC(=O)c1ccccc1NCCO)C(=O)Nc1ccnn1C(C)C (stereo not given) | 92% (active)
Cc1cc(=O)[nH]c(SCc2ccc(Cl)cc2)n1 | 0.44% (inactive)
Cc1cc(C)c2c(c1)NP(=S)(c1ccccc1)N2 (stereo not given) | 34.4% (active)

SMILES | inhibition
Cc1cc2nc(C(F)(F)F)cc(-c3cccs3)n2n1 | 9.4% (inactive)
COc1ccc(C2CC(c3ccccc3)=NN2C(=O)c2ccc(Cl)c([N+](=O)[O-])c2)cc1 (stereo not given) | -0.72% (inactive)
CCOC(=O)CNC(=O)CN1C(=O)CCSc2ccccc21 | 0.13% (inactive)
COc1ccc(CNC(=O)c2ccc3oc(C(C)C)nc3c2)cc1 | 0.16% (inactive)
Cc1ccc2c(Cl)c(C(=O)NCCCn3ccnc3)sc2c1 | -2.28% (inactive)
CC1C2Cn3c(nc4ccccc43)C1N(C)O2 (stereo not given) | -1.64% (inactive)
COc1ccc2[nH]c3c(=O)n(Cc4ccco4)cnc3c2c1 | 97.5% (active)
O=[N+]([O-])c1cnc2ccc3ccccc3c2c1 | 1.36% (inactive)
COc1ccc(N2C(=O)C3CCCN3C2c2cccs2)cc1 (stereo not given) | 1.46% (inactive)
COc1ccc2c(c1OC)C(=O)N(c1ncn[nH]1)C2 | 31.1% (active)
Cc1nc(COc2cc3oc(=O)cc(C)c3cc2Cl)cs1 | 27.6% (active)
CC(C)C(=O)N1CCC2(CC1)Oc1ccc(F)cc1C(=O)C21CC(c2ccccc2)=NO1 (stereo not given) | 4.59% (inactive)
O=C(CCC(=O)N/N=C/c1ccc(Br)o1)N/N=C/c1ccc(Br)o1 | 31.8% (active)
CSc1ccc(CN2CCC2(C)C(=O)Nc2ccc(C)c(O)c2)cc1 (stereo not given) | -1.62% (inactive)
COc1ccc(NC(=O)/C(N=Nc2cccc(S(=O)(=O)Nc3ccc(SC(F)F)cc3)c2)=C(\C)O)cc1 | -0.31% (inactive)
COC(=O)c1cn(C(=O)c2ccc(Cl)cc2)c2ccccc12 | -0.26% (inactive)
Cc1c(CN2CCCCC2)c(O)n(CCO)c(=O)c1C#N | 2.47% (inactive)
CC(C(=O)NCCc1ccc(S(N)(=O)=O)cc1)N1C(=O)CC(C)(C)Sc2ccccc21 (stereo not given) | 4.96% (inactive)
Cc1nnc(SCC(=O)Nc2ccc(S(=O)(=O)Nc3ccc(Cl)nn3)cc2)s1 | -1.39% (inactive)
O=C1NCC(Nc2ccccc2)C(=O)N1 (stereo not given) | -2.44% (inactive)
Cc1nn(-c2ccccc2)c2c1C(c1cccc([N+](=O)[O-])c1)N(c1ccccc1)C(=O)N2 (stereo not given) | -3.95% (inactive)
CCOC(=O)c1c(CN2CCOCC2)n(-c2ccccc2)c2ccc(O)cc12 | -1.31% (inactive)
O=C(NCc1ccccc1)C1CNCC(C(=O)NCc2ccccc2)C1 (stereo not given) | -0.79% (inactive)
